Screening results (PubChem)
DT40 TDP1 no CPT – qHTS for Inhibitors of human tyrosyl-DNA phosphodiesterase 1 (TDP1): qHTS in cells in absence of CPT. DT40 Tdp1-/- hTDP1 cells, no CPT, ATP luminescence, 48 h. Potency, µM (series often up to 46.2 µM), without a hit: at the highest dose activity change, negative = growth inhibition, most hits filed as inhibitors. 420,000 compounds, 15% hits; note: potency is the fitted concentration of half-maximal effect; % is set by controls: 0 for no effect and ±100 for the full control effect; nearly all actives have a fitted effect of over 55% in size
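Growth of hTDP1-complemented DT40 Tdp1-knockout cells is measured by ATP luminescence after at least 48 hr compound exposure at 37 °C, with DMSO substituting for the 20 nM CPT used in the parallel screen.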
ASM inhibitor – Inhibitors of Secretory Acid Sphingomyelinase (S-ASM): qHTS. Sphingomyelin phosphodiesterase (Homo sapiens), P17405. placental ASM, HMU-PC fluorogenic substrate, 60 min. Potency, µM (doses to about 57.5 µM), inactives show top-dose activity change, negative = inhibition, most hits filed as inhibitors. 340,000 compounds, 0.006% hits. AID 504937, 2011; note: potency is the fitted concentration of half-maximal effect
Target sequence (P17405 47-631 limits assumed): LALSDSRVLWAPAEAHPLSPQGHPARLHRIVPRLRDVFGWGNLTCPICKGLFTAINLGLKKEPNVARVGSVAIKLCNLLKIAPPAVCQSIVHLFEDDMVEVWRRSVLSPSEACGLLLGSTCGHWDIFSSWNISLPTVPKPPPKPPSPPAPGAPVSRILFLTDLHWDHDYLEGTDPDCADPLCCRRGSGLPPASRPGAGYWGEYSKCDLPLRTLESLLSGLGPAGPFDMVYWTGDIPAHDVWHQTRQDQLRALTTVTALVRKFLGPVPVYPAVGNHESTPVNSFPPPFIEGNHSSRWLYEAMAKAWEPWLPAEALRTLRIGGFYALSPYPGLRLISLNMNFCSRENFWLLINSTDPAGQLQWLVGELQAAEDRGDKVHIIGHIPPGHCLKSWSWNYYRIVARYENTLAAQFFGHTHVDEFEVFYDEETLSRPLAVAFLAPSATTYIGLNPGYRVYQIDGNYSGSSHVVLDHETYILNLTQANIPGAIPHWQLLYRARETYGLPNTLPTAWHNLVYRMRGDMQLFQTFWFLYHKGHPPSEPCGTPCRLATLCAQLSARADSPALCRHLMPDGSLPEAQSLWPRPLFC
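Fluorogenic HMU-PC substrate (9 uM final) is turned over by placental ASM in 60 min at 37 C after a 10 min compound preincubation. Reaction ended by alkaline stop (pH 10), with fluorescence read at 386/447 nm.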
HepG2 viability – qHTS for Inhibitors of TGF-b: Cytotox Counterscreen; 410,000 compounds, 0.76% hits; AID 588856, 2011; Potency, µM (top dose mostly 46.1 µM), for the others: at the top dose activity change, negative = cytotoxicity, hits mostly cytotoxic; HepG2 CAGA-GFP viability, ATP luminescence, 18 h; note: potency is the fitted concentration of half-maximal effect
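HepG2 CAGA-GFP cells (1000/well, DMEM with 1% FBS) received compound, then TGF-beta at 500 pg/mL final, and were incubated 18 hours at 37 degrees C. Viability was read by CellTiter-Glo luminescence. Media-only wells were set as complete cell-killing and DMSO as no toxicity.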
IL1B secr inh – qHTS for Inhibitors of Inflammasome Signaling: IL-1-beta AlphaLISA Primary Screen; activity change, % at 57.5 µM; THP-1 LPS/ATP IL-1B secretion, AlphaLISA, 16 h; hits give low values; 360,000 compounds, 4.7% hits; AID 743279, 2014; in the data active = activity change below about -50%; inconclusive = mostly about -30% to -49%; note: % is set by controls: 0 for no effect and ±100 for the full control effect
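THP-1 cells pretreated 1 hr with compounds (up to 57.5 uM final), then stimulated with LPS (250 ng/mL final) plus ATP (1.25 mM final); secreted IL-1B measured by AlphaLISA after 16 hr, decreased signal indicating inhibition.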
TGFb SMAD3 inh – qHTS for Inhibitors of TGF-b; AID 588855, 2011; Potency, µM (doses to about 46.1 µM), for the others: at the highest dose activity, negative = inhibition, most hits filed as inhibitors; 410,000 compounds, 1.2% hits; HepG2 CAGA-GFP TGF-b/SMAD3 reporter, GFP fluorescence, 18 h; TGF-beta stimulated, 500 pg/mL final; note: potency is the fitted concentration of half-maximal effect; % is set by controls: 0 for no effect and ±100 for the full control effect; nearly all actives have a fitted effect of over 65% in size
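Cell-based qHTS in HEPG2 carrying a CAGA-GFP Smad reporter; compounds added before 500 pg/mL final TGF-beta, 18 h incubation at 37 degrees C, GFP fluorescence quantified per cell by imaging cytometry.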
DT40 TDP1 CPT – qHTS for Inhibitors of human tyrosyl-DNA phosphodiesterase 1 (TDP1): qHTS in cells in presence of CPT | chicken DT40 Tdp1-/-;hTDP1 cells + 20 nM CPT, ATP luminescence, 48 h | Potency, µM (top dose mostly 46.2 µM), without a hit: at the highest dose activity change, negative = growth inhibition, hits mostly inhibitors | 420,000 compounds, 12% hits; note: potency is the fitted concentration of half-maximal effect; % is set by controls: 0 for no effect and ±100 for the full control effect; nearly all actives have a fitted effect of over 55% in size
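Chicken DT40 Tdp1-/- cells complemented with human TDP1, 400 cells/well, exposed to compounds plus 20 nM camptothecin for at least 48 h at 37 C; viability read as ATP content by CellTiter-Glo luminescence.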
Starred values were filed as active, the others as inactive; u = inconclusive; x = not tested or not shown; ! = not confirmed by another sample. The list is not random: actives were taken first. Their share in the collection is about 19%. Unless noted, calls come from the whole dose curve; as a rule, active = well fitted curve in the direction sought with a large enough effect; inconclusive = small, poorly fitted or top-dose-only effect, or another doubt; inactive = no such curve, though single readings can be large; an effect the other way counts as inactive or inconclusive.

SMILES	DT40 TDP1 no CPT	ASM inhibitor	HepG2 viability	IL1B secr inh	TGFb SMAD3 inh	DT40 TDP1 CPT
CC(C)c1ccc(CNC(=O)C2(C)CCCN2C)cc1 (configuration not stated)	-20.7%	x	-12.8%	-23.5	-7.8%	-2.4%
COc1ccccc1CNC(=O)CSc1cc(C)[nH]c(=O)n1	9.9%	x	-1.2%	x	u	-1.9%
CS(=O)(=O)N1CCCC(C(=O)Nc2ccc(F)cc2)C1 (configuration not stated)	-21.6%	-0.3%	0.6%	0.8	7.8%	-11.4%
O=C(Nc1ccc(Nc2ccccc2)cc1)C1CC1	6.51µM*	0.0%	-0.6%	-29.1	2.3%	7.31µM*
CCOC(=O)N1CCN(C(=O)COc2cccc3c2CCN(Cc2ccccc2F)C3=O)CC1	14.6µM*	7.0%	-22.5%	-4.8	u	20.6µM*
Clc1ccc(C2=Nn3c(nnc3-c3n[nH]c4c3CCC4)SC2)cc1	2.91µM*	-23.4%	-52.0%	-4.6	u	4.11µM*
O=C(NC1CCSc2ccccc21)c1ccc(C(F)(F)F)cc1 (configuration not stated)	-12.1%	2.3%	-12.0%	33.0	-6.1%	18.3%
Cc1cccc(NC(=O)c2nc[nH]c2C(=O)N2CCN(c3ccccc3)CC2)c1	-14.3%	-1.5%	2.7%	-0.9	-1.1%	-6.5%
COc1ccc(OC)c(NC(=O)C2(C)CCN2C(=O)CC2CC2)c1 (configuration not stated)	u	x	-10.5%	20.9	-2.2%	-10.5%
COc1ccc(C2=NS(=O)(=O)N(C)C(C(=O)Nc3ccc4c(c3)OCO4)=C2)cc1OC	16.4µM*	-23.0%	-12.5%	8.2	-29.0%	16.4µM*
CN(C)S(=O)(=O)c1ccc(Cl)c(NC(=O)CN2CCCCCC2)c1	u	6.8%	12.8%	14.9	2.0%	7.7%
COc1ccc(CSC2=NCCN2)cc1Br	-25.3%	2.3%	-37.6%	-13.6	u	-14.0%
CC(=O)c1sc(NC(=O)CCN2C(=O)c3ccccc3C2=O)nc1C	7.2%	x	-0.7%	8.7	-22.4%	2.6%
COc1ccc(NC(=O)Cn2nnc(-c3ccccc3NC(=O)C3CC3)n2)cc1	u	-9.8%	-38.9%	-9.5	-3.4%	-15.1%
Cc1cccc(N(C)C(=O)CN(C)S(=O)(=O)c2ccc3c(c2)c(=O)n(C)c(=O)n3C)c1	2.8%	-0.6%	-0.9%	26.5	8.7%	-17.9%
Cc1nnc(SC2CC(=O)N(c3ccccc3)C2=O)s1 (configuration not stated)	20.6µM*	3.3%	-0.1%	6.1	-9.0%	3.66µM*
CCOC(=O)Cn1c(=O)c2c(nc(N3CCOCC3)n2Cc2ccccc2)n(C)c1=O	16.4µM*	x	-1.5%	x	-10.5%	u
COc1ccc(-c2nc3ccc(Cl)cn3c2Cc2cccc(F)c2)cc1OC	20.6µM*	x	-0.4%	0.0	-24.0%	23.1µM*
CN(C)S(=O)(=O)c1cccc(C(=O)C2=C3SC=C(c4ccccc4)N3CC2)c1	23.1µM*	-0.5%	-20.1%	6.7	3.0%	u
O=C(Cn1c(=O)oc2ccccc21)Nc1ccc(Cl)cc1Cl	9.8%	0.1%	-6.9%	5.1	-8.8%	-21.3%
Cc1c(C(=O)Nc2nc3ccccc3[nH]2)oc2c(Cl)cccc12	16.4µM*	-1.9%	3.8%	51.2	-19.6%	u
Cc1ccccc1OCCCn1c(CCNC(=O)C2CCCCC2)nc2ccccc21	16.4µM*	x	-54.7%	x	u	13µM*
Cc1ccc2c(c1)nc1c3ccccc3nc(-c3ccccc3N)n21	u	x	-12.6%	-18.9	11.3%	u
Nc1ccc(N(c2ccccc2)c2ccc(N)cc2)cc1	13µM*	-0.4%	-29.1%	16.7	-10.2%	16.4µM*
CS(=O)(=O)N(Cc1ccco1)Cc1ccccc1Cl	-7.5%	4.6%	-2.1%	-2.8	1.7%	-18.3%
SMILES	DT40 TDP1 no CPT	ASM inhibitor	HepG2 viability	IL1B secr inh	TGFb SMAD3 inh	DT40 TDP1 CPT
Nc1ncc(Br)cc1S(=O)(=O)Nc1ccccc1F	-3.0%	-10.3%	-1.6%	22.5	7.0%	-0.4%
CCOCCc1nn2c(=O)cc(COC(=O)C(CC)c3ccccc3)nc2s1 (configuration not stated)	u	x	-19.5%	x	-9.6%	u
CCc1nc2ccc(C(=O)N(C)Cc3ccccc3)cn2c1N(C)Cc1ccc(OC)cc1	11.6µM*	x	-27.4%	-14.1	u	11.6µM*
C/C(=N\NC(=O)c1cc(-c2ccccc2C)nc2ccccc12)c1cccnc1	u	-0.3%	-7.8%	-3.8	-1.2%	u
CC1Cc2ccccc2N1C(=O)Cn1nnc(-c2ccccc2NC(=O)C2CCC2)n1 (configuration not stated)	14.6µM*	-9.7%	-6.9%	-11.2	-19.6%	u
O=c1[nH]c2cc3c(cc2cc1C(c1nnnn1CC1CCCO1)N1CCCCCC1)OCCO3 (configuration not stated)	14.6µM*	49.4%	3.7%	-4.3	2.0%	u
COC(=O)[C@@]1(Cc2ccc(F)cc2)[C@H]2c3cc(C(=O)N4CCCC4)n(Cc4ccccc4)c3C[C@H]2CN1C(=O)c1ccccc1	23.1µM*	x	x	-50.8*	x	u
Cc1ccccc1NC(=O)c1onc2c1CCCC2	-29.2%	0.2%	-47.0%	8.5	-9.5%	u
CCOc1ccccc1C(=O)Nc1cc2c(cc1C)n(C)c(=O)c(=O)n2C	u	x	-1.0%	x	-0.4%	u
C/C(=C\C(=O)c1ccc(Br)cc1)NNC(=O)c1ccc(O)cc1	u	-7.1%	-42.5%	69.5	u	13µM*
CCO[C@H]1OC(C(=O)N2CCN(Cc3ccc4c(c3)OCO4)CC2)=C[C@@H](c2ccc(C(F)(F)F)cc2)[C@@H]1CCCO	23.1µM*	-5.5%	-21.1%	-76.7*	u	18.4µM*
Cc1ccc(C(NC(=O)C2CCN(CCOc3ccccc3)CC2)c2ccccn2)cc1 (configuration not stated)	u	x	-19.7%	-54.8*	-2.5%	u
COc1ccc(CCNC(=O)CNCCc2ccc(F)cc2)cc1	u	-0.9%	-33.7%	-13.3	-0.7%	-18.7%
COC(=O)c1c(C)sc(-c2c(-c3ccc4c(c3)OCCO4)[nH]c3[nH]c(=O)[nH]c(=O)c23)c1O	-4.5%	x	0.7%	x	157.7%	-0.2%
O=C1CC(c2ccc(OCCCCCOc3ccc(C4CC(=O)NC4=O)cc3)cc2)C(=O)N1 (configuration not stated)	u	13.6%	-8.6%	-131.5*	u	-26.7%
Cc1ccc(OCc2nnc(SCc3ccc(C#N)cc3)n2-c2ccc(C)cc2)cc1	16.4µM*	-5.8%	-32.4%	-18.6	u	u
Cc1ccc(C2NC(=O)c3ccccc3N2)s1 (configuration not stated)	4.61µM*	49.3%	-2.4%	21.5	-9.0%	5.8µM*
